Bioassay records from PubChem BioAssay.
This is one part of a sample in which hits are shown more often than they occur.
GIRK2 act = Activates human GIRK2-containing potassium channels | P48051 | HEK293 GIRK2/NPY4 cells, thallium flux fluorescence | activation (% efficacy), % for hits at 37.5 µM | 34,000 tested, under 10 active | AID 1259324;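 active means primary screen hit, no activity in plain HEK293 cells, and in GIRK2-only cells above 5% efficacy rising with concentration; inactive means the rest, including fluorescent compounds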;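 further: efficacy is normalized control-subtracted fluorescence 15 s after thallium addition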
Target sequence (P48051 whole entry, looked up): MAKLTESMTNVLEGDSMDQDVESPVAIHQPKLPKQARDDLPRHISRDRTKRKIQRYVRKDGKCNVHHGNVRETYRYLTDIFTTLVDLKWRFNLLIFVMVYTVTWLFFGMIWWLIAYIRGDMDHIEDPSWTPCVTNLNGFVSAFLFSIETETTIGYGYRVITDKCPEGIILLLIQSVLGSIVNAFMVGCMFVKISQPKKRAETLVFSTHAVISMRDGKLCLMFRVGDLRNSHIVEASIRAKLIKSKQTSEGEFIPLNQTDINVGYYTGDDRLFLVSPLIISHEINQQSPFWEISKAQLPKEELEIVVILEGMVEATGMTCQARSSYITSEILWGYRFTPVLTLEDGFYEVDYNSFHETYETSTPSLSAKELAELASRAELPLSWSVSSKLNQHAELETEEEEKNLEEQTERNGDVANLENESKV
AMPAR-TARP mod = modulators of AMPA receptor GluA2-stargazin complexes; O88602+P19491; HEK293 GluA2+stargazin, membrane potential dye (FDSS), glutamate EC50; hits were called plate by plate, in both directions; calls only at 30 µM; actives 3.5% (n = 40,000); AID 1259245;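 active means any of four per-well response measures lying three or more SD from its plate-wide compound average, in either direction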
* = called active by the depositor; i = inactive; . = not tested or not shown; + = active, no number; ! = a repeat was not active.

SMILES	GIRK2 act	AMPAR-TARP mod
O=C(NCC1CCN(C(=O)COc2ccccc2)CC1)c1ccccc1C(F)(F)F	i	i
COc1ccccc1-c1c(C)nn2c(N3CCN(Cc4ccccc4)CC3)cc(C)nc12	i	i
CN(C)S(=O)(=O)N1CCN(Cc2nnnn2-c2ccc(F)cc2)CC1	i	i
CC(C)(C)N1CC(c2nc3ccccc3n2Cc2ccccc2)CC1=O (stereo not given)	.	+
COc1cccc(OC)c1C(=O)Nc1ccc([N+](=O)[O-])cn1	.	i
O=C(NC1CCS(=O)(=O)C1)c1ccc(Cl)c(S(=O)(=O)N2CCCCCC2)c1 (stereo not given)	i	.
COc1cccc(C(CNC(=O)c2ccco2)N2CCOCC2)c1 (stereo not given)	.	i
O=C(CCSc1ccccc1)N1CC(c2nc(-c3cccc(C(F)(F)F)c3)no2)C1	i	.
CC(=O)N1CCc2c(sc(NC(=O)c3cc(C)no3)c2C#N)C1	i	i
COc1ccc(S(=O)(=O)CC(=O)Nc2cccc(Br)c2)cc1	i	+
O=C1CCS(=O)(=O)N1c1ccc(S(=O)(=O)NCCc2cccs2)cc1	i	+
Cc1ccc(Cl)cc1N1CCN(C(=O)Cn2c(-c3cnccn3)nc3ccccc32)CC1	i	+
CCN(CC)S(=O)(=O)c1ccc(C(=O)Nc2nnc(-c3cc(C)n(C)n3)o2)cc1	i	+
CC(C)N(CC#CCNS(=O)(=O)c1ccc2ccccc2c1)C(C)C	.	+
Cc1nnc(NC(=O)c2ccc(S(=O)(=O)Nc3cccc(C(F)(F)F)c3)o2)s1	i	i
COc1cc(C)c(Cl)cc1S(=O)(=O)NC(C)(C)C	.	i
COc1ccc(-n2nc3c(c2NC(=O)C(=O)N2CCCC2)CSC3)cc1	i	+
COc1cccc(NC(=O)Cn2c(=O)c(CNc3ccccc3)cc3ccc(OC)cc32)c1	.	+
O=c1c2cc(-c3ccc(F)cc3)nn2cnn1Cc1nc(-c2cccc(Br)c2)no1	i	.
CCCS(=O)(=O)N1CCCc2cc(NC(=O)NCCCc3ccccc3)ccc21	i	+
COc1coc(C(=O)Nc2nc3ccc([N+](=O)[O-])cc3s2)cc1=O	i	+
Cc1nnc(SCCn2c(N3CCOCC3)nc3c2c(=O)n(C)c(=O)n3C)s1	.	+
CCN(C(=O)Cn1cc(-c2ccc(C)cc2)c(N2CCOCC2)n1)c1cccc(C)c1	i	.
O=C(c1nnn(-c2ccc(F)cc2)c1-c1ccncc1)N1CCN(c2cccc(Cl)c2)CC1	i	i
O=C1CC(c2nc(-c3ccccn3)no2)CN1c1cccc(Cl)c1 (stereo not given)	i	i
SMILES	GIRK2 act	AMPAR-TARP mod
COc1cccc(-c2cc(CC(=O)N3CCc4ccccc4C3)no2)c1	i	+
COC(=O)C1CCN(C(=O)c2cc3c(=O)n(C)c(=O)n(C)c3s2)CC1	i	i
COc1cccc(C(CNC(=O)c2cccc3ccccc23)N2CCOCC2)c1 (stereo not given)	.	+
Cc1cccc(CN(c2ccc3c(c2)OCO3)S(=O)(=O)c2ccc3nncn3c2)c1	i	+
CCOc1ccc(-c2noc(C3CC(=O)N(c4ccc5c(c4)OCO5)C3)n2)cc1 (stereo not given)	i	i
CCOc1ccccc1C(=O)NC1CC(=O)N(c2ccccc2)C1 (stereo not given)	.	i
O=C(Nc1ccccc1)N1CCC2(CC1)NC(=O)N(CCc1ccccc1)C2=O	i	i
OC(CNC1CCCCC1)COc1ccc(Cl)cc1Cl (stereo not given)	.	i
O=C(Nc1ccccc1[N+](=O)[O-])C(=O)N1CCN(c2ccc(F)cc2)CC1	.	i
O=C(CN1CCN(CC(=O)Nc2cccc(F)c2)CC1)Nc1ccc(Cl)cc1	.	+
COCCn1c(=O)c2c(nc3n(-c4ccc(Br)cc4)c(C)cn23)n(C)c1=O	.	i
C=CCc1c(C)nc2c(-c3ccccc3)cnn2c1NCCCN1CCOCC1	i	i
Cc1ccc(CN2C(=O)CC(N3CCOCC3)C2=O)cc1 (stereo not given)	i	i
Cn1c(=O)c2c(SCC(=O)N3CCOCC3)ccnc2n(C)c1=O	.	+
CCN1CC(c2nc3ccccc3n2CC(=O)N2CCCCC2)CC1=O (stereo not given)	i	.
O=C(Nc1cccc(C(F)(F)F)c1)c1ccc(S(=O)(=O)N2CCCC2)o1	i	i
COc1ccc(OC)c2sc(N(CCN(C)C)C(=O)c3cc(C)nn3C)nc12	i	+
COC(=O)c1c2c(nc3c1c(-c1ccco1)nn3C1CCS(=O)(=O)C1)CCC2 (stereo not given)	i	.
COc1ccc(NC(=O)Cn2nc(SC)c(S(=O)(=O)c3ccc(OC)cc3)c2N)cc1	.	i
O=C(c1ccccc1)c1ccc(OCC(O)CN2CCN(c3ccccc3F)CC2)cc1 (stereo not given)	i	i
O=C(Cc1csc(Nc2ccccc2)n1)NCCc1ccccc1	i	i
